# Compound activity (PubChem BioAssay)
# IL-2 act: activates IL-2 in a cell-based reporter assay; AID 652025; activation, % (series mostly up to about 46 µM); IL-2 activation reporter assay, cell-based qHTS; stimulated with anti-CD3/CD4/CD28 beads; in transgenic mouse T cells; 360,000 compounds, 0.065% hits; in the data active = activation above about 50%; inconclusive = mostly about 30% to 49%; also: 0% is about no effect
#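 EGFP and DsRed fluorescence is measured by plate cytometry in unstimulated transgenic mouse T cells exposed to compound for 60 minutes, then stimulated 18 hours at 37 degrees C with anti-CD3/anti-CD4 beads plus anti-CD28.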
# A549 viability: counter-screen for Nrf2 inhibitors: cytotoxicity in A549 cells. Potency, µM (titrated, usually from 46 µM), without a hit: at the highest dose activity change, negative = cytotoxicity, hits mostly inhibitors. A549 ARE-Fluc cells, CellTiter-Fluor viability, 18-24 h. 390,000 compounds, 0.16% hits; also: potency is read from the fitted curve at half-maximal effect; % is scaled to controls: 0 for no effect and ±100 for the full control effect
#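 Cytotoxicity counterscreen: CellTiter-Fluor fluorescence was measured in A549 ARE_Fluc cells after 18-24 h of compound exposure in a concentration series. The subsequent BugLite luminescent read reports ARE-luciferase activity.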
# Nrf2 activator: Nrf2 pathway activation. AREc32 ARE-luciferase reporter (MCF7-derived line), luminescence, 24 h. Potency, µM (highest dose often 46.1 µM), for the others: at the highest dose activation, actives largely listed as activators. 410,000 compounds, 0.31% hits; also: potency is read from the fitted curve at half-maximal effect; % of control where 0% means no effect; nearly all actives have a fitted effect of over 65% in size
#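 ARE activation measured as luciferase luminescence (Steady-Glo, 30 min RT) in AREc32_Fluc cells after 24 hr compound exposure at 37 deg C, 5% CO2; cells seeded overnight at 1000/well in OPTI-MEM, 5% FBS.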
# Nrf2 inh: Nrf2 pathway inhibition. AID 504444. A549 ARE-Fluc reporter, luciferase luminescence, 18-24 h. 360,000 compounds, 2.1% hits. Potency, µM (highest dose often 46 µM), for inactives: top-dose activity change, negative = inhibition, most hits filed as inhibitors; also: potency is read from the fitted curve at half-maximal effect; % is scaled to controls: 0 for no effect and ±100 for the full control effect; nearly all actives have a fitted effect of over 60% in size
#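 Reporter: ARE-Fluc in A549. Exposure: 18-24 h, 37 °C, 5% CO2, 5% FBS OPTI-MEM. Readouts: fluorescent cytotoxicity (CellTiter-Fluor), then luminescent Nrf2 signal after BugLite.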
# The depositor's hits bear a star; ? = inconclusive; · = no result shown; [ ] = dose if it differs, or a comment. Hits are enriched below; roughly 2.3% of the tested compounds scored in any of these assays. Unless noted, calls follow the shape of the dose curve; as a rule, active = well fitted curve in the direction sought with a large enough effect; inconclusive = small, poorly fitted or top-dose-only effect, or another doubt; inactive = no such curve, though single readings can be large; an effect the other way counts as inactive or inconclusive.
SMILES,IL-2 act,A549 viability,Nrf2 activator,Nrf2 inh
CCOc1ncccc1-c1nc(-c2cccs2)no1,-2.5,14.3%,10µM*,?
N#CN1CCC(NS(=O)(=O)c2ccc(F)cc2)C1 (configuration not stated),·,-2.0%,·,8.2%
CN(C)c1ccc(/C=C/c2ccc3ccccc3[n+]2C)cc1,0.1,23.1µM*,-1.7%,14.6µM*
O=C(c1ccc(COc2ccccc2Br)o1)N1CCN(c2ccccn2)CC1,-1.3,-6.0%,0.4%,?
O=C(NCc1ccccc1Cl)c1ccc(NC(=O)c2nsc3ccccc23)cc1,·,-5.3%,-0.8%,·
O=c1c(S(=O)(=O)c2ccccc2)cn(Cc2ccccc2)c2cc(N3CCOCC3)c(F)cc12,·,-18.1%,-0.3%,?
O=C(Nc1ccc2oc(-c3ccccc3)nc2c1)c1ccc2c(c1)OCCO2,-2.4,?,-0.5%,9.2µM*
O=C(CN1C(=O)CCC1=O)c1ccc(-c2ccccc2)cc1,1.0,3.7%,5.6%,?
COc1ccc(C(Nc2ccccn2)c2c(NC(=O)c3ccco3)sc(C)c2C)cc1 (configuration not stated),0.0,0.0%,23.4%,?
COc1cccc(NC(=O)CSc2nc3ccccc3c(=O)n2C)c1,-0.1,-9.6%,3.2%,14.6µM*
CN(C)CCCNc1c2c(nc3ccccc13)CCC2,-0.5,13µM*,-2.5%,5.1%
COC(=O)c1ccc2nc(-c3ccco3)c(Cc3ccccc3)n2c1,0.1,·,?,·
CN(C)c1ccc(/C=C/c2nc3ccccc3c(=O)n2CCO)cc1,0.8,20.5%,1.4%,1.1%
CCOC(=O)c1c(NC(=O)C2COc3ccccc3O2)sc2c1CCN(Cc1ccccc1)C2 (configuration not stated),-1.8,1.7%,-0.3%,-3.3%
Cc1cccn2c(=O)c(C=O)c(N3CCN(c4ccc(F)cc4)CC3)nc12,0.9,-9.9%,5.9%,16.4µM*
Cc1ccc(-c2nn(CC(=O)Nc3cccc(C(F)(F)F)c3)c(=O)c3ccccc23)cc1,·,-0.6%,3.2%,?
COc1cccc(NC(=O)N2CCC(n3c(C)nc4cccnc43)CC2)c1,·,0.1%,0.9%,·
CC(C)N(C(=O)N1CCN(c2ccnc3cc(Cl)ccc23)CC1)C(C)C,-0.8,-3.6%,3.4%,9.2µM*
Cc1ccc(CNC(=O)c2ccc(Cn3c(=O)c4ccccc4n(CC(=O)Nc4ccc(C)cc4)c3=O)cc2)cc1,·,-3.9%,0.2%,-7.7%
COc1cc(Nc2c3ccccc3nc3ccccc23)cc(OC)c1OC,-0.7,?,9.3%,?
CN(C)/C=C1\N=C(c2ccccc2)OC1=O,-2.3,0.0%,-0.3%,28.3%
Cc1ccc(S(=O)(=O)/N=C(\N)Nc2nc(C)c3ccc(C)cc3n2)cc1,-0.8,-7.3%[1.84 µM],2.4%,8.2µM*
COc1ccc(N2CCN(C(=O)c3cn(CC(C)C)c(=O)c4c3c3ccccc3n4C)CC2)cc1,·,-16.0%,4.8%,?
COc1ccc(NC(=O)Cn2nnc(-c3ccccc3NC(=O)c3cccs3)n2)cc1,0.6,-14.2%,-0.7%,18.4µM*
Cn1nc(C(=O)N2CCN(S(=O)(=O)c3ccc(Cl)cc3)CC2)c2ccccc2c1=O,-4.8,-8.1%,0.1%,23.1µM*
SMILES,IL-2 act,A549 viability,Nrf2 activator,Nrf2 inh
Cc1ccc(F)c(NC(=O)Nc2ccc3snnc3c2)c1,·,-2.6%,0.6%,0.6%
CC12CCC(=O)C=C1CCC1C2C(=O)CC2(C)C1CCC2(O)C(=O)CO (configuration not stated),-0.6,0.9%,0.2%,5.7%
C/C(=N\NC(=O)c1cccc(Br)c1)c1ccccn1,-0.8,?,?,2.31µM*
CCCC[n+]1c2ccccc2cc2ccccc21,-3.5,7.4%,3.2%,-28.3%
COC(=O)c1ccccc1NC(=O)c1cc(-c2ccc(Cl)cc2)on1,·,2.3%,0.0%,3.6%
COc1cc(OC)cc(C(=O)N2CCN(C(=O)c3ccc(-c4ccccc4)cc3)CC2)c1,23.7,-0.5%,0.1%,-20.8%
COc1ccc(CCCc2nnc(SCC(=O)Nc3ccc(Cl)cc3)o2)cc1,·,0.0%,5.0%,20.6µM*
O=C(NCC1OCCc2ccccc21)c1ccc(NC(=O)c2ccc(Cl)cc2)cc1 (configuration not stated),0.4,?,7.9%,20.6µM*
Cc1c(-c2ccc(Br)cc2)nc2ccccn12,1.1,5.8%,3.98µM*,?
O=C(NCc1cccs1)C(=O)NCC(c1ccco1)N1CCN(c2ccc(F)cc2)CC1 (configuration not stated),-3.5,-18.5%,0.6%,14.6µM*
CC(C)N1C(=O)S/C(=C/c2ccc(Sc3nc4ccccc4[nH]3)o2)C1=O,-3.5,?,9.4%,14.6µM*
COc1cccc(CNC(=O)C2CCN(S(=O)(=O)c3ccc4c(c3)NC(=O)C(C)S4)CC2)c1 (configuration not stated),-0.8,-5.4%,0.1%,18.4µM*
Cc1ccc(S(=O)(=O)Nc2ccc(NC(=O)Nc3cccc(C(F)(F)F)c3)cc2)cc1,-3.8,?,-2.9%,18.4µM*
Cc1ccc(Cn2c(SCc3ccc(C(=O)N4CCCCCC4)cc3)nc3ccncc32)cc1,·,-14.1%,-0.1%,14.6µM*
COc1ccccc1NC1=Nc2cccc3cccc1c23,-3.2,25.9µM*,0.1%,-27.5%
COc1cc(SC)ccc1C(=O)N1CCN(Cc2ccc3c(c2)OCO3)CC1,-0.4,-3.2%,1.0%,14.6µM*
O=C(CCN1C(=O)/C(=C/c2ccccc2Cl)SC1=S)Nc1ccccn1,1.1,4.3%,4.3%,15.6%
Cn1c(=O)n(CC(=O)O)c(=O)c2c1nc1n2CCCN1c1ccc(Cl)cc1,·,-3.1%,-1.3%,1.7%
Cc1cccc(OC(C)C(=O)Nc2ncn[nH]2)c1 (configuration not stated),·,2.7%,0.1%,·
O=C(CCc1ccccc1)NNC(=O)c1ccc(Cl)cc1,-0.9,2.4%,-0.2%,-25.4%
CCOC(=O)N1CCC(NC(=O)C2CCCN(Cc3nc(-c4cccc(Cl)c4)oc3C)C2)CC1 (configuration not stated),-4.3,-15.5%,0.7%,16.4µM*
COc1ccccc1NC(=O)CSc1nncn2c1cc1sccc12,·,2.4%,11.6%,-26.0%
Cn1nnnc1Sc1ncnc2scc(-c3cccc([N+](=O)[O-])c3)c12,·,6.4%,·,-27.2%
